PLK1 PBD block: qHTS for Inhibitors of PLK1-PDB (polo-like kinase 1 - polo-box domain): Primary Screen | Plk1 PBD binding of FITC phosphopeptide, fluorescence polarization | Serine/threonine-protein kinase PLK1 (Homo sapiens), P53350 | 360,000 compounds, 2.8% hits | AID 720504, 2013 | Potency, µM, for the others: max response, negative = inhibition, most hits filed as inhibitors; also: series mostly up to about 57 µM; % is scaled to controls: 0 for no effect and ±100 for the full control effect; nearly all actives have a fitted effect of over 65% in size
BRCA1 expr up: qHTS Assay to Identify Small Molecule Activators of BRCA1 Expression; 380,000 compounds, 1.1% hits; AID 624202, 2012; MCF7-BRCA1-FFLuc reporter, luminescence, 48 h; response scale: scaled: vehicle 0%, 10 µM genistein 100%; Potency, µM (titrated, usually from 46.1 µM), for inactives: at the highest dose activation, hits mostly activators; also: nearly all actives have a fitted effect of over 80% in size
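MCF7-BRCA1-FFLuc cells, 2000/well in phenol-red-free MEM, attached 2 h then treated 48 h at 37 C. Luciferase luminescence read 15 min after reagent; normalized to genistein maximum activation (10microM) and DMSO, concentration-response fitted.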
Tb PFK inh: qHTS Assay to Find Inhibitors of T. brucei phosphofructokinase | ATP-dependent 6-phosphofructokinase (Trypanosoma brucei brucei), O15648 | T. brucei PFK, ADP-Glo luminescence | Potency, µM (series often up to 57.5 µM), inactives show at the highest dose activity, negative = inhibition, hits mostly inhibitors | 330,000 compounds, 0.17% hits;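 also: 0% = uninhibited 1x PFK enzyme wells and -100% = no-enzyme wells; nearly all actives have a fitted effect of over 60% in size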
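Activity is normalized to no-enzyme wells (full inhibition) and 1.25 nM enzyme wells (no inhibition). Reaction: 0.5 mM F6P, 0.1 mM ATP, 45 min RT, ADP-Glo luminescence; concentration-response curves fitted and classed by quality.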
VDR inhibitor: Inhibitors of the vitamin D receptor (VDR): qHTS. Vitamin D3 receptor (Homo sapiens), P11473. VDR-SRC2-3 peptide fluorescence polarization, 2 h. Potency, µM, for inactives: max response, negative = inhibition, usual class: inhibitors. 400,000 compounds, 0.93% hits. AID 504847, 2011; also: % is scaled to controls: 0 for no effect and ±100 for the full control effect
Target sequence (P11473 whole entry, looked up): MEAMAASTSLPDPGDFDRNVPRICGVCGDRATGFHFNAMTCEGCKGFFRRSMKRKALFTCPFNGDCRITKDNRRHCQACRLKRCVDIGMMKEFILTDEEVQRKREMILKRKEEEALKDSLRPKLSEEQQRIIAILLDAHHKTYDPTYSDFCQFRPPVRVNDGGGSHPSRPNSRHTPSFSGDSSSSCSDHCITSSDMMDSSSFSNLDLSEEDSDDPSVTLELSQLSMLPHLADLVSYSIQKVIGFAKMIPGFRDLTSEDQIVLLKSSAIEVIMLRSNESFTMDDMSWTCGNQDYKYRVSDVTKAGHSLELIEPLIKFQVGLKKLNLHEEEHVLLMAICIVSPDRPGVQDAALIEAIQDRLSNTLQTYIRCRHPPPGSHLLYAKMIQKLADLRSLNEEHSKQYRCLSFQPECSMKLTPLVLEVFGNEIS
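Measured by FP: displacement of SRC2-3 coactivator peptide from VDR by library compounds, following a two-hour ambient incubation.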
The depositor's hits bear a star; ? = inconclusive; / = no result given. Shown are actives, neighbours in structure and some others; about 3.9% of the full set was active somewhere. Calls follow the shape of the dose curve; as a rule, active = well fitted curve in the direction sought with a large enough effect; inconclusive = small, poorly fitted or top-dose-only effect, or another doubt; inactive = no such curve, though single readings can be large; an effect the other way counts as inactive or inconclusive. Potency is read from the fitted curve at half-maximal effect.

SMILES	PLK1 PBD block	BRCA1 expr up	Tb PFK inh	VDR inhibitor
COc1ccc(NC(=O)/C(=C\c2cccs2)NC(=O)c2ccco2)cc1	21µM*	-17%	-8%	-11%
O=c1c2cccnc2n(Cc2ccc(Cl)cc2)c(=O)n1Cc1ccc(F)cc1	/	0%	/	-8%
O=C(COc1ccc(Cl)cc1Cl)NCc1ccco1	-1%	10µM*	0%	7%
Cc1ccc(NC(=O)C2COc3ccccc3O2)cc1S(=O)(=O)N1CCCCC1 (centres undefined)	1%	-15%	0%	-13%
O=C(Nc1nc(-c2ccccn2)cs1)C1COc2ccccc2O1 (centres undefined)	-7%	-48%	4%	-2%
C1=Cc2ccccc2/C1=C\c1cccc(/C=C2\C=Cc3ccccc32)c1	/	12%	/	/
CCn1c(-c2ccc(C)cc2)n[nH]c1=S	-15%	0%	16%	-10%
COC(=O)/C=c1/s/c(=C(/C#N)C(=O)N2CCOCC2)n(-c2ccccc2)c1=O	27µM*	9%	-1%	-20%
Clc1cc(Cl)c2nc(N3CCOCC3)sc2c1	-1%	11µM*	1%	10%
O=c1cc2nc(-c3ccccc3F)nc(SCc3ccc(Br)cc3)n2[nH]1	/	0%	/	-3%
COc1ccc2c(c1)CC(C(=O)Nc1cc(OC)c(OC)c(OC)c1)CO2 (centres undefined)	/	/	/	0%
CCN(CC)c1ncnc2c1ncn2[C@H]1CN(Cc2cc(OC)c(OC)c(OC)c2)C[C@@H](CO)O1	-2%	-4%	/	/
CCN1CCN(Cc2ccccc2NC(=O)Nc2ccc(C)cc2)CC1	-2%	6.3µM*	25%	1%
O=C(OCc1nc2scc(-c3ccccc3)c2c(=O)[nH]1)c1cccc([N+](=O)[O-])c1	30µM*	2%	1%	-20%
COc1ccc(NC(=O)Nc2cccs2)cc1OC	-19%	90%	0%	-15%
Cc1nn(CC(O)CN2c3ccccc3Sc3ccccc32)c(C)c1Br (centres undefined)	3.8µM*	-49%	3%	?
O=C(NNC(=S)NC1CCCCC1)c1cccc(S(=O)(=O)Nc2ccccc2Cl)c1	30µM*	-27%	-1%	-4%
Nc1cc(C2CCCC2)nn1-c1ccccc1	2%	10µM*	-12%	10%
S=C(NCc1ccccn1)Nc1ccc(Br)cc1Cl	?	11µM*	-5%	-12%
Cc1ccc(NC(=O)c2ccc(OC(=O)c3ccco3)cc2)cc1	-1%	?	-2%	-2%
Cc1cc(=O)[nH]c(N/N=C/C2=C(N3CCOCC3)C(=C\c3ccc(Cl)cc3)/CC2)n1	?	-25%	-2%	89µM*
Cc1c(NC(=O)Nc2ccc([N+](=O)[O-])cc2)c(=O)n(-c2ccccc2)n1C	9.5µM*	-5%	2%	?
CCSC(=O)N=Nc1ccc(O)cc1	27µM*	-6%	/	?
O=C1COc2ccc(S(=O)(=O)N3CCN(c4cccc(C(F)(F)F)c4)CC3)cc2N1	-3%	-17%	-4%	4%
CCC1(c2ccccc2)CN(C)C1=O (centres undefined)	-8%	5%	/	/
SMILES	PLK1 PBD block	BRCA1 expr up	Tb PFK inh	VDR inhibitor
Cc1cccc(CN2CCC(CNC(=O)c3c(C)oc4ncnc(N5CCCCC5)c34)CC2)c1	/	3%	/	21%
COC(=O)c1ccccc1NC(=O)COc1ccccc1C(=O)Nc1ccccc1	/	0%	/	/
O=C1C=CC(=O)N1c1ccc(O)cc1	17µM*	-39%	-11%	25µM*
CC(=O)c1cc2c(cc1NC(=O)CSc1nnc(C3CC3)n1C)OCO2	-4%	1%	/	/
COCCNC(=O)C1(C)CCCN(C(=O)c2cc(F)ccc2C)C1 (centres undefined)	-8%	11%	/	/
O=S(=O)(N/N=C\c1c(F)cccc1Cl)c1ccc(Cl)cc1	15µM*	-19%	-1%	?
O=C(c1cc(COc2ccc(F)cc2Cl)on1)N1CCCCCC1	4%	?	-5%	-10%
O=C(Nc1cc(F)ccc1F)N1CCC(CN2CCOCC2)CC1	/	/	/	-3%
CCOC(=O)Cn1c(=O)cc(C)c2ccccc21	3.4µM*	-19%	-1%	?
NC(CSC1(c2cccc3ccccc23)c2ccccc2-c2ccccc21)C(=O)O (centres undefined)	-18%	-26%	/	?
Cc1[nH]c(=O)[nH]c(=O)c1S(=O)(=O)N1CCN(c2ccccc2Cl)CC1	/	/	/	-1%
CCCn1c(SCC(=O)Nc2nnc(C)s2)nnc1-c1ccoc1C	27µM*	5%	-2%	?
COc1ccccc1NS(=O)(=O)c1cc(NC(=O)c2cccnc2)ccc1N1CCCCC1	-12%	-96%	-8%	-12%
O=C(Nc1nc(-c2ccccc2)cs1)c1ccco1	-6%	7.1µM*	4%	-8%
Cc1csc(C(C)NC(=O)c2ccc(OC3CCN(CCc4ccccc4)CC3)cc2)n1 (centres undefined)	30µM*	12%	-5%	-19%
COc1ccc2ncc3c(-c4ccccc4)nn(-c4ccc(C)c(C)c4)c3c2c1	/	9%	/	-4%
CNC(=O)/C(C#N)=C\c1ccc(CNS(=O)(=O)c2ccc(Cl)cc2)o1	17µM*	14%	1%	?
Nc1ccc2nc(-c3cccnc3)[nH]c2c1	-4%	23%	0%	-14%
CCOC(=O)Cc1c(C)nc2c(-c3ccc(Cl)cc3)c(C)[nH]n2c1=O	-10%	-61%	0%	19%
COc1cccc2cc(C(=O)CS(=O)(=O)c3ccc(Cl)cc3)c(=O)oc12	17µM*	-6%	-10%	-17%
COC(=S)N/C(=N\S(=O)(=O)c1ccc(Cl)cc1)c1ccccc1	24µM*	1%	2%	89µM*
COc1ccc(N2CCN(C(=O)c3ccc(N(C)S(=O)(=O)c4ccc(OC)cc4)cc3)CC2)cc1	13µM*	-5%	-3%	89µM*
CC(C)(C)c1ccc(O)c(N=Cc2cc3c(cc2[N+](=O)[O-])OCO3)c1	27µM*	-20%	-4%	?
Cc1ccc(-c2cc[n+](Cc3ccccc3)cc2)cc1	19µM*	-62%	-8%	?
Cc1[nH]n(-c2ccccc2)c(=O)c1/C=N/c1nn[nH]n1	24µM*	0%	?	-18%
CC(C(=O)Nc1ccc2c(c1)OCCO2)c1ccc([N+](=O)[O-])cc1 (centres undefined)	30µM*	6%	-4%	-3%
COC1=C(Nc2ccc(OC)cc2)C(=O)c2ccccc2C1=O	6%	-46%	1%	?
Cn1c(/C(C#N)=C(\O)c2ccc([N+](=O)[O-])cc2)nc2ccccc21	24µM*	-7%	1%	?
CN(C)c1ccc(C(=O)OCc2ccccc2)cc1	-12%	?	0%	-4%
